TROY NFkB inh: TROY signaling inhibition; 360,000 tested, 0.98% active; inhibition, % at 10 µM; Q293 LMP1-TROYcd NF-kB luciferase reporter, 4 h;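 active = compounds whose plate-normalised and pattern-corrected inhibition of the luciferase reporter signal at the single screening dose is 50% or more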
Peg3 prom inh: inhibitors of Peg3 promoter. 360,000 tested, 1.7% active. inhibition, % at 20 µM. HeLa PEG-Prom luciferase reporter, luminescence, overnight. AID 588405;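 active = inhibition of at least 50% at 20 µM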
EBV LMP1 NFkB: reduces LMP1-driven NF-kappaB luciferase signal. LMP1-induced NF-kappaB luciferase reporter cells, luminescence. inhibition, % at 12.5 µM. 350,000 tested, 0.69% active; in the data active = inhibition above about 41%; inconclusive = no clear call, values can overlap the other calls
Shn3 inh set2: reduces Shn3 3'UTR luciferase signal in osteoblasts | 360,000 tested, 0.52% active | Clone20 osteoblast Shn3 3'UTR firefly luciferase, 24 h | inhibition, % at 12.5 µM;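 active = mean inhibition of at least 75% with every replicate also reaching 75%; inconclusive = mean inhibition at least 75% but some replicate below; inactive = mean inhibition below 75%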
TWEAK Fn14 block: TWEAK-Fn14 signaling inhibition | TWEAK-stimulated Fn14 reporter cells, luciferase luminescence, 8 h | inhibition, % at 10 µM | 360,000 tested, 2% active; in the data active = inhibition above about 50%
MITF TRPM1 inh: inhibitors of MITF-driven TRPM1 promoter in melanoma cells; SK-MEL-5 TRPM1 promoter luciferase, 24 h; AID 488899; 330,000 tested, 0.83% active; inhibition, % at 12.5 µM;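 active = mean inhibition across replicates of 60% or more, whatever share of single replicates reaches that level; inconclusive = some that reach 60%, reason not given; inactive = mean inhibition across replicates below 60%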
Hits are given with their value; - = inactive; ? = inconclusive; . = no result given. In the library only some 4.1% were active in any assay of this set; here they are far more common.

SMILES	TROY NFkB inh	Peg3 prom inh	EBV LMP1 NFkB	Shn3 inh set2	TWEAK Fn14 block	MITF TRPM1 inh
COc1ccc(-c2oc3ccc(N4CCOCC4)cc3c2C#CCO)cc1	54	83	-	-	97	-
O=C1C(=O)N(c2nccs2)C(c2ccccc2F)/C1=C(\O)c1ccc2c(c1)OCCO2 (centres undefined)	-	-	-	-	-	-
CC(C)(C)c1ccc(-c2nc3cc(N)ccc3o2)cc1	64	-	-	-	69	-
O=C(N/N=C/c1ccc2c(c1)OCO2)c1sc2cc(Cl)ccc2c1Cl	-	-	-	-	-	-
CCc1noc(C)c1C(=O)N1CCN(S(=O)(=O)c2ccc(Cl)s2)CC1	-	-	-	-	-	-
O=C(Nc1ccc(S(=O)(=O)N2CCCC2)cc1)c1ccc([N+](=O)[O-])o1	-	97	-	91	-	.
Cc1ccc(-c2nnc(Cc3ccc(Cl)cc3)o2)cc1	-	-	-	-	-	-
Cn1c(SCC(=O)N2CC(=O)Nc3ccccc32)nnc1C(F)(F)F	-	-	-	-	-	-
Oc1cc(Nc2ccccc2)cc2cccnc12	-	-	-	94	-	-
O=C(NCc1ccccn1)Nc1ccccc1F	-	-	-	-	-	-
CC1(c2nnnn2-c2ccc3c(c2)OCCO3)CCC(=O)N1Cc1cccnc1 (centres undefined)	57.4	.	.	.	79.1	.
COc1ccc2oc(C(=O)Nc3nnc(C)s3)c(C)c2c1	-	-	-	-	68	-
CN(C)CCN(CC1CCCN(Cc2ccccc2F)C1)C(=O)c1ccc(Cl)cc1 (centres undefined)	-	-	-	-	-	-
O=C(Nc1ccccc1C(=O)N1CCCCCC1)c1cccc(S(=O)(=O)N2CCOCC2)c1	-	-	-	-	-	-
CC(C)CC(C)N1CCC(n2nccc2NC(=O)CCc2ccccc2)CC1 (centres undefined)	-	-	-	-	-	-
CC(=O)c1cccc(NC(=O)c2cc(-c3cccs3)on2)c1	-	-	-	-	-	-
CN1C2CCC1/C(=C\c1ccccc1)C(=O)/C2=C\c1ccccc1	-	73	-	-	56	-
CCc1cccc(CC)c1NC(=O)COC(=O)c1cccc(S(=O)(=O)N2CCc3ccccc3C2)c1	-	-	-	-	-	-
Cc1oc(-c2ccccc2F)nc1CS(=O)CC(=O)NC1CCCCC1 (centres undefined)	-	-	-	-	-	.
O=C1/C(=C/c2ccccc2[N+](=O)[O-])COc2ccccc21	-	106	?	-	94	85
O=C(/C=C/c1c(F)cccc1Cl)c1ccc(O)cc1	-	-	-	-	61	-
COCCSc1nnc(NS(=O)(=O)c2ccc(C)cc2)s1	53.6	-	-	-	-	-
COC(=O)c1ccccc1NC1=C/C(=N\S(=O)(=O)c2ccc(C(=O)O)cc2)c2ccccc2C1=O	-	105	-	-	94	90
CCC(=O)N1CCN(c2ccc(NC(=S)NC(=O)c3cc4ccccc4o3)cc2)CC1	61.5	-	-	-	-	-
CCCc1[nH]nc2c1C(c1cn[nH]c1-c1ccc(F)cc1)C(C#N)=C(N)O2 (centres undefined)	-	-	-	-	54	61
SMILES	TROY NFkB inh	Peg3 prom inh	EBV LMP1 NFkB	Shn3 inh set2	TWEAK Fn14 block	MITF TRPM1 inh
COCCN(CCOC)Cc1cc(=O)oc2cc(OC)ccc12	-	-	.	-	-	.
COc1ccc(C2=Nn3c(nnc3-c3ccccc3F)SC2)cc1OCC1CC1	51	53	-	-	-	-
CC1O[C@@H](OCC2O[C@@H](Oc3cc(O)c4c(c3)OC(c3ccc(O)cc3)CC4=O)[C@H](O)[C@@H](O)[C@@H]2O)[C@H](O)[C@H](O)[C@H]1O (some centres undefined)	-	-	-	-	-	-
O=C(/C=C/c1ccccc1)NC(NC(=S)Nc1cc(Cl)ccc1Cl)C(Cl)(Cl)Cl (centres undefined)	-	-	-	-	-	-
COc1c(S(=O)(=O)N2CCCCC2)ccc2c(S(=O)(=O)N3CCCCC3)cccc12	-	-	-	-	64	-
COc1ccccc1-c1cc2nc(-c3ccccc3)cc(N3CCN(C(=O)c4ccco4)CC3)n2n1	70	73	-	-	98	.
CCCOc1ccc2oc(=O)c3c(c2c1)CCCN3C(=O)CN1CCCC(C(=O)OCC)C1 (centres undefined)	-	-	-	-	-	-
CCOC(=O)[C@@H]1[C@H]2COc3cc(OC)ccc3[C@@H]2N2C(=O)N(c3ccc(C(F)(F)F)cc3)C(=O)[C@@]12C	-	-	-	-	-	-
COc1ccc(-c2sc3cc4c(cc3c2-c2ccc(OCCN3CCCCC3)cc2)OCO4)cc1	-	90	-	-	-	-
C=CCN=c1scc(-c2ccc(F)cc2)n1/N=C/c1ccccn1	-	-	-	-	-	-
Cc1nn(-c2ccccn2)c(C)c1Oc1ccccc1O	-	-	-	-	-	-
COc1ccccc1NC(=O)c1sc2ncn(Cc3cccc(C)c3)c(=O)c2c1C	-	-	-	-	-	-
COc1ccc(CNC(=O)C2Cc3c(-c4ccc5c(c4)OCO5)ccnc3O2)cc1OC (centres undefined)	-	-	.	-	-	.
CCSc1ccccc1C(=O)N1CCCC1	-	-	-	-	-	-
O=C(c1ccc(-n2cccn2)cc1)N1CCc2c([nH]c3ccccc23)C1c1ccccn1 (centres undefined)	-	-	-	.	-	-
O=C(NCCCNC(=O)c1cnccn1)c1cccc(F)c1	-	-	-	-	-	-
CC(=O)N1CCN(Cc2nc3cc(NC(=O)c4ccc(F)cc4)ccc3n2C)CC1	-	-	-	-	-	-
CC(C)(C)c1ccc(/C=C/C(=O)c2ccc(NC3=NCCCS3)cc2)cc1	-	-	-	-	61	-
COC(CN(C(=O)CCl)C(C(=O)NC1CCCCC1)c1ccc(Cl)cc1)OC (centres undefined)	-	-	-	-	-	-
CC1CCN(CCC(=O)N/N=C/c2ccc([N+](=O)[O-])cc2)CC1	-	-	-	-	-	-
CCC(C)NCC(=O)Nc1ccc(-c2nc3cc(NC(=O)CNC(C)CC)ccc3o2)cc1 (centres undefined)	-	108	-	-	-	84
Cc1ccc(S(=O)(=O)Nc2ccccc2C(=O)Nc2nc(-c3ccc(F)cc3)cs2)cc1	75	-	-	-	93	-
N=c1c2c(ncn1CCCO)Oc1c(ccc3ccccc13)C2c1ccccc1 (centres undefined)	-	73	-	-	-	-
O=C(NCC1CCCO1)c1ccc(COc2ccccc2)cc1 (centres undefined)	-	-	-	-	-	-
CN(Cc1ccccc1)c1nc(N)c([N+](=O)[O-])c(NCc2ccccc2)n1	-	-	71.8	-	-	-
COc1ccc(-c2sc3ccc(N4CCOCC4)cc3c2C#CC(C)(C)O)cc1	-	-	-	-	-	-
